VACV mCherry inh: qHTS for Stage-Specific Inhibitors of Vaccinia Orthopoxvirus: mCherry Reporter Primary qHTS; Vaccinia virus mCherry reporter infection, fluorescence; Potency, µM (top dose mostly 36.5 µM), for inactives: at the top dose activity change, negative = inhibition, hits mostly inhibitors; 310,000 tested, 0.63% active; calls by dose curve; tested in A549 cells; note: nearly all actives have a fitted effect of over 35% in size
MARV entry inh: qHTS for inhibitors of binding or entry into cells for Marburg Virus. Marburg virus pseudotyped entry inhibition, cell reporter. Potency, µM (top dose mostly 37.8 µM), without a hit: at the top dose activity change, negative = inhibition, usual class: inhibitors. 300,000 tested, 1.8% active; calls by dose curve; tested in HEK293 cells
Vaccinia Venus: qHTS for Stage-Specific Inhibitors of Vaccinia Orthopoxvirus: Venus Reporter Primary qHTS | Vaccinia virus Venus reporter expression, fluorescence | Potency, µM (doses to about 36.5 µM), without a hit: at the highest dose activity change, negative = inhibition, hits mostly inhibitors | 330,000 tested, 0.46% active; calls by dose curve; tested in A549 cells; note: nearly all actives have a fitted effect of over 30% in size
LASV entry inh: qHTS for Inhibitors of binding or entry into cells for Lassa Virus. 300,000 tested, 1.2% active. Potency, µM (top dose mostly 37.9 µM), inactives show at the highest dose activity change, negative = inhibition, actives largely listed as inhibitors. Lassa virus pseudotype entry inhibition, cell reporter; calls by dose curve; tested in HEK293 cells; note: nearly all actives have a fitted effect of over 50% in size
HCV inhibitor: qHTS Assay for Inhibitors of Hepatitis C Virus (HCV); Huh7.5.1 HCVcc-Cre infection, luciferase reporter, 44 h; Potency, µM (highest dose often 41.8 µM), without a hit: top-dose activity change, negative = inhibition, hits mostly inhibitors; 340,000 tested, 3.4% active; active = well fitted inhibition curve with a large enough effect; inconclusive = small, poorly fitted or top-dose-only effect, or another doubt; inactive = no such curve, though single readings can be large or run the other way
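Cells seeded at 1,000/well and cultured 4 h, then compounds added followed by HCVcc-Cre virus (~0.5 moi). After 44 h further culture, luciferase substrate was added, plates held 15 min at room temperature, and luminescence read for 15 sec.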
Active calls of the source: *; i = inactive; ? = inconclusive; nt = no result shown; ! = not active in a repeat; [ ] = another dose, or the depositor's remark. Most compounds without a hit are left out; they make up all but 4.6% or so of the library. % is set by controls: 0 for no effect and ±100 for the full control effect; potency is the fitted concentration of half-maximal effect.

SMILES	VACV mCherry inh	MARV entry inh	Vaccinia Venus	LASV entry inh	HCV inhibitor
CC(C)Oc1ccc(CNC(=S)Nc2ccccc2)cc1Cl	nt	nt	nt	nt	-2.0%
CCCCCn1c(CN(C)Cc2ccccc2)nc2c1c(=O)n(C)c(=O)n2C	nt	?	nt	?	14.1µM*!
O=C1c2ccccc2NC(c2ccc3c(c2)OCCO3)N1c1ccc2c(c1)OCCO2 (configuration not stated)	nt	8.91µM*	-11.4%	?	-8.2%
CCOC(=O)c1c(CN(C)C)n(-c2ccccc2)c2cc(Br)c(OC)cc12	-0.5%	10µM*	?	?	7.94µM*
COc1ccc(Cl)cc1Nc1ccc2cc(S(=O)(=O)N3CCCCC3)ccc2n1	-26.4%	nt	-10.7%	-20.1%[46.1 µM]	nt
C=CC[C@H](CC(=O)N(CCO)Cc1ccccc1)C(=O)NC[C@@H](OC(=O)[C@@H](CC=C)Cc1ccc(F)cc1)c1ccccc1	-5.4%	nt	?	nt	7.94µM*
Cc1ccc2c(c1)N(C(=O)CSc1nncn1C)C(C)(C)c1ssc(=S)c1-2	nt	?	?	?	10µM*
CCOc1ccc(S(=O)(=O)N(C)c2ccc(OCC(=O)NCc3ccc(C(=O)OC)cc3)cc2)cc1	-22.6%	2.2%[46.1 µM]	4.4%	3.16µM*	-29.4%
CN(C)c1ccc(/C=C/c2ccc3cc(N)ccc3n2)cc1	13.5%	nt	11.7%	nt	nt
Cc1c(C(=O)Nc2ccc3c(c2)OCCO3)sc2ncnc(N3CCCCC3C)c12 (configuration not stated)	nt	nt	nt	nt	11.2µM*
CCN1CCN(C(=O)c2cc(NC(=O)COC)cc3nc(-c4ccncc4)n(C)c23)CC1	-10.2%	nt	1.0%	nt	nt
CCN(CCN(C)C)C(=O)Cn1ncc2c([nH]c3ccc(C)cc32)c1=O	-13.2%	nt	2.1%	?	nt
CC(C)OC(=O)c1ccc(NC(=O)CSc2nc3ncccc3[nH]2)cc1	nt	nt	nt	nt	11.2µM*
C[C@@H]1CN([C@H](C)CO)C(=O)c2cc(NS(=O)(=O)c3ccc(F)cc3)ccc2O[C@@H]1CN(C)Cc1ccc(Cl)c(Cl)c1	?	nt	10µM*	nt	6.31µM*
COc1cc(OC)c(OC)cc1CN1CCN(Cc2ccc(SC)cc2)CC1	nt	7.3µM*	nt	?	?
C/C=C/c1ccc(O)c(OC)c1	i	nt	-2.5%	nt	-8.8%
Cc1cc(NC(=O)N(C)CCc2c(C)nn(C)c2C)ccc1Br	-11.1%	nt	2.1%	-20.3%[46.1 µM]	nt
C[C@@H]1CN([C@H](C)CO)C(=O)c2cc(NC(=O)Nc3ccc(C(F)(F)F)cc3)ccc2O[C@H]1CN(C)S(=O)(=O)c1ccc(Cl)cc1	-8.7%	nt	-25.9%	nt	?
O=C(CCc1nc(-c2ccc(F)cc2)no1)Nc1cccc(C(=O)NC2CC2)c1	nt	nt	nt	nt	14.1µM*
COc1ccc(-c2cn3c(C)c(C(=O)N4CCCc5ccccc54)sc3n2)cc1	10µM*	nt	?	nt	11.2µM*
O=C(COC(=O)c1ccccc1Cl)NC(=O)NCc1ccccc1	-5.2%	-0.7%	-17.3%	8.2µM*	0.6%
Cc1[nH]c2ccc(C(=O)Nc3ccncc3)cc2c1C	nt	nt	nt	nt	11.2µM*
CCOC(=O)c1cnc(-n2nc(C)cc2C)nc1NC1CCCC1	-13.8%[7.34 µM]	11.2µM*	-16.3%[7.34 µM]	?	1.12µM*
O=C(Cn1[nH]c(=O)c2ccccc2c1=O)NCCN1C(=O)S/C(=C\c2ccccc2)C1=O	nt	nt	nt	nt	11.2µM*
N=c1c2c(ncn1Cc1ccco1)Oc1c(ccc3ccccc13)C2c1ccccc1 (configuration not stated)	-29.6%	?	?	?	?
COc1ccc(/C=N\NC(=O)c2ccc([N+](=O)[O-])cc2)cc1COc1c(F)c(F)cc(F)c1F	nt	nt	nt	nt	1.58µM*
Cn1ncc2c(O/N=C(\N)c3ccc(C(C)(C)C)cc3)ncnc21	i[7.34 µM]	?	-11.7%[7.34 µM]	?	5.62µM*
c1ccc(-c2nc(N3CCCCCC3)c3ccccc3n2)nc1	nt	?	5.01µM*	3.98µM*	1.58µM*
Cc1ncc2c(c1CNS(=O)(=O)c1cccs1)CCN(C(=O)/C=C/c1cc(F)cc(F)c1)C2	-19.6%	nt	-12.1%	nt	nt
CNc1ccc(/C=C/c2ccccc2)cc1	-25.0%	nt	-21.4%	nt	nt

Screening results deposited in PubChem BioAssay by National Center for Advancing Translational Sciences (NCATS).
